# ERK EGF inh = EGF-driven ERK pathway inhibition; 130,000 tested, 0.41% active; HEK293-V1b, EGF-stimulated phospho-ERK AlphaScreen; Potency, µM (highest dose often 11.5 µM), for inactives: at the highest dose activity change, negative = inhibition, hits mostly inhibitors;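 also: potency is read from the fitted curve at half-maximal effect; plate controls were stimulated vehicle wells for no effect and unstimulated vehicle basal for full effect; nearly all actives have a fitted effect of over 55% in size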
#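 Homogeneous cell-based phospho-ERK assay: HEK293/V1b cells in 1% FBS, compound 30 min then EGF 5 min, AlphaScreen luminescence. Activity normalized between DMSO and 25 nM EGF controls; AC50 from Hill modelling.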
# pERK EGF inh = confirmation of ERK pathway inhibitors under EGF stimulation; HEK293 EGF-stimulated ERK phosphorylation, AlphaScreen; Potency, µM (doses to about 57.5 µM), without a hit: at the highest dose activity change, negative = inhibition, most hits filed as inhibitors; 60 tested, 60% active; shares compounds with ERK EGF inh; AID 1725
# c-Raf inh = c-Raf inhibition, ERK pathway follow-up | shares compounds with ERK EGF inh | c-Raf kinase inhibition, homogeneous biochemical assay | 70 tested, under 10 active | activity change, negative = inhibition, % at 76.9 µM | AID 1728
# Target sequence (P04049 whole entry, looked up): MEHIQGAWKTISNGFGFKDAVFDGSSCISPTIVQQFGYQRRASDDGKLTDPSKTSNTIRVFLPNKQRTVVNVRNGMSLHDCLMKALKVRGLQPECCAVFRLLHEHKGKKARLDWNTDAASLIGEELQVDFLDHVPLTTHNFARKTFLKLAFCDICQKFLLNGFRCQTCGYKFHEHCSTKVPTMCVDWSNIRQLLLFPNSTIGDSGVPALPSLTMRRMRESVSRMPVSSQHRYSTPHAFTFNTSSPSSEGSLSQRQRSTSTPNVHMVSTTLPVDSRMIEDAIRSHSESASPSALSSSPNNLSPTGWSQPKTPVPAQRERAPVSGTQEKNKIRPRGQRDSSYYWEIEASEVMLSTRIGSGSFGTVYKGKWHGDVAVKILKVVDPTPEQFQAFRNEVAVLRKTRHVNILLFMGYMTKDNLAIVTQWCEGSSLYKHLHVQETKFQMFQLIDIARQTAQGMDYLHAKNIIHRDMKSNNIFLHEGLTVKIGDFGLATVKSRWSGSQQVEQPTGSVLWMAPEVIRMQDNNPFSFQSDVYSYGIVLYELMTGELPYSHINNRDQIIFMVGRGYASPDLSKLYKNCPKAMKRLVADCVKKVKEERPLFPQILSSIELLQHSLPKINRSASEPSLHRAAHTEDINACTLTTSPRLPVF
# MEK1 kinase inh = blocks human MEK1 kinase activity in ERK pathway follow-up | 70 tested, under 10 active | Potency, µM (highest dose often 76.9 µM), for inactives: at the top dose activity change, negative = inhibition, hits mostly inhibitors | homogeneous MEK kinase activity assay, ERK pathway | AID 1732 | shares compounds with ERK EGF inh
# The depositor's hits bear a star; ? = inconclusive; . = not tested or not shown; [ ] = dose if it differs, or a comment. Only a selection was taken, and hits are over-represented in it overall. Calls follow the shape of the dose curve; as a rule, active = well fitted curve in the direction sought with a large enough effect; inconclusive = small, poorly fitted or top-dose-only effect, or another doubt; inactive = no such curve, though single readings can be large; an effect the other way counts as inactive or inconclusive.
SMILES,ERK EGF inh,others
Cc1cccc(CNc2nc(-c3ccccc3CN(C)C)nc3ccccc23)c1,20%,
CC(=O)Nc1c(O)c2ccccc2[nH]c1=O,2%,
CC1(C)CC[C@]2(C)CC[C@@]3(C)C(=CCC4[C@@]5(C)CCC(O)C(C)(C)C5CC[C@@]43C)C2C1 (stereo not given in full),23%,
COCCNc1ccnc(-c2ccccc2CN(C)C)n1,10%,
O=C(c1ccncc1)N1CCC2(CCCN(c3ccc(-c4ccccc4)cc3)C2)CC1,8%,
C=C[C@]1(C)CC(=O)[C@@]2(O)[C@@]3(C)C(O)CCC(C)(C)C3C(O)C(OC(C)=O)[C@@]2(C)O1 (stereo not given in full),?,pERK EGF inh=-16%;c-Raf inh=-4;MEK1 kinase inh=-19%
CCN(CC)S(=O)(=O)c1ccc(Cl)c(NC(=O)COC(=O)c2ccc(O)cc2)c1,28µM*,
CCC/C=C(\CCC)C(NC(=O)c1ccco1)c1ccc(C(=O)OC)cc1 (stereo not given),1%,
CCOC(=O)N1CCc2c(sc(NC(=O)CN3CCN(C)CC3)c2C(=O)Nc2ccccc2)C1,29%,
COc1cccc2sc(NN)nc12,0%,
CC(=O)OC[C@@]12C(=O)[C@@H](O)[C@@H](C)[C@]3(C[C@@H](c4ccoc4)O[C@@H]3OC(C)=O)[C@H]1CCC[C@]21CO1,-7%,
CCC(C)NC(=O)C1CCCN1S(=O)(=O)c1ccc(Cl)cc1 (stereo not given),-25%,
O=c1cc(CN2CCN(c3cccc(Cl)c3)CC2)c2cc(O)c(-c3ccccc3)cc2o1,-7%[57.5 µM],
O=C(Nc1ccc(S(=O)(=O)Nc2ncccn2)cc1)c1ccccc1NS(=O)(=O)c1ccc(Cl)cc1,2%[57.5 µM],
CC(C)(C)NC(=O)NC(=O)CN1CCN(c2cccc(Cl)c2)CC1,-12%[57.5 µM],
O=C(/C=C/c1cccc([N+](=O)[O-])c1)Nc1ccccc1N1CCOCC1,-4%,
O=C(c1cc(C(F)(F)F)cc(C(F)(F)F)c1)N1CCC2(CCCN(c3ccncc3)C2)CC1,1%,
N#CC(=C(/N)Sc1ccccc1N)/C(C#N)=C(/N)Sc1ccccc1N,0.89µM*,c-Raf inh=-2
CC(C)(C)OC(=O)NCc1ccc(NC(=O)c2nc[nH]c2C(=O)N[C@@H](Cc2ccccc2)C(=O)OC(C)(C)C)cc1,-29%[57.5 µM],
O=C1C[C@H](c2ccccc2)Oc2cc(O)cc(O)c21,-11%,
CCN(CC)c1ccc(S(=O)(=O)N2CCOCC2)cc1NC(=O)CN1CCc2ccccc2C1,-6%,
N#CC(C#N)=C1C=CC=CN1/C(=C\c1ccco1)C(=O)c1ccc(Cl)cc1,10µM*,pERK EGF inh=?;c-Raf inh=-15;MEK1 kinase inh=-19%
CCn1c(=O)c2[nH]c(-c3ccccc3)nc2n(CC)c1=O,12%,c-Raf inh=-13;MEK1 kinase inh=-7%
O=C(CSc1nc2ccccc2c(=O)n1-c1ccccc1)N1CCC1,-7%,
Cn1nc(-c2ccc(Cl)cc2)nc2c(=O)n(C)c(=O)nc1-2,?,pERK EGF inh=?;c-Raf inh=?;MEK1 kinase inh=?
SMILES,ERK EGF inh,others
CN(C)c1ccc(-c2ccc3ncnc(NCc4ccccc4)c3c2)cc1,8.9µM*,pERK EGF inh=11µM*;c-Raf inh=?;MEK1 kinase inh=0%
C=CCOC(=O)C1=C(C)NC(C)=C(C(=O)OCC=C)C1c1ccco1,3%[57.5 µM],
CCN1C(=C(C#N)C#N)C=Cc2cc(C)ccc21,-5%,
CCOc1ccc(/C(O)=C2/C(=O)C(=O)N(c3ncccn3)C2c2ccccc2)cc1 (stereo not given),.,pERK EGF inh=-6%;c-Raf inh=4;MEK1 kinase inh=0%
N=C1SC(CC(=O)Nc2ccccc2[N+](=O)[O-])C(=O)N1c1ccccc1 (stereo not given),-28%[57.5 µM],
CCCCCCCCCCCCCCCCCCOC[C@H](COP(=O)([O-])OCC[N+](C)(C)C)OC(C)=O,-14%,
COc1ccc(CCNc2c3ccccc3nc3ccccc23)cc1OC,-7%[57.5 µM],
CC(C)C(=O)NC(=S)Nc1ccc(CN2CCOCC2)cc1,-7%,
COC(=O)[C@H]1C[C@@H]1[C@H](NC(=O)c1cc(C)nn1C)c1ccccc1,-3%,
CC(/C=C/c1ccccc1)=N\Nc1ccccc1[N+](=O)[O-],7.9µM*,pERK EGF inh=8.9µM*;c-Raf inh=-3;MEK1 kinase inh=-6%
CS(=O)(=O)CCNCc1nc(-c2ccc3ncnc(Nc4ccc(OCc5cccc(F)c5)c(Cl)c4)c3c2)cs1,1µM*,pERK EGF inh=0.71µM*;c-Raf inh=-10;MEK1 kinase inh=-13%
Cc1sc2ncnc(Sc3nnnn3-c3ccc(Cl)cc3)c2c1C,.,pERK EGF inh=-3%;c-Raf inh=-12;MEK1 kinase inh=3%
COc1ccc(N=C2C(=Nc3ccc(OC)cc3)N(c3ccc(OC)cc3)C(=S)N2c2ccccc2)cc1,.,pERK EGF inh=8.9µM*;c-Raf inh=-6;MEK1 kinase inh=-10%
O=c1cc(-c2ccc(O)cc2)oc2cccc(O)c12,-4%,pERK EGF inh=-12%;c-Raf inh=?;MEK1 kinase inh=-6%
COC(=O)N/N=C/C1=C[N+](=O)c2ccccc2[N+]1=O,-2%,
CC1CCCC(NC(=O)CNCc2ccccc2F)C1C (stereo not given),-18%,
CC(=O)Oc1cc2c(c(C)c1OC(C)=O)CC=C1[C@]3(C)CC[C@]4(C)CC[C@@](C)(C(=O)O)CC4[C@]3(C)CC[C@]12C (stereo not given in full),6%,
Cc1nn(-c2ccccc2)c(Cl)c1/C=C1\C(=O)N(C)C(=S)N1C,-1%,
O=C1[C@@H]2C(c3cccnc3)=NO[C@@H]2C(=O)N1c1ccc2ccccc2c1,-6%[57.5 µM],

# Assay outcomes as filed in PubChem BioAssay.
